Source: PubChem BioAssay AID588850 (Sanford-Burnham Center for Chemical Genomics, 2011)
The campaign covered roughly 360,000 compounds. About 3,100 (0.86%) were called active. The full list was thinned out, with actives kept by preference. A number with no mark means an inactive call.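 Rule for the calls: active = at least 50% inhibition at 5 µM, scaled per plate between neutral and stimulator controls; inactive = the rest.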

Test: inhibitors of PAF-induced NF-kB signaling, primary screen, cell-based, GFP fluorescence, uHTS (AID 588850);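 note: PAF is a Pseudomonas aeruginosa culture filtrate used as stimulus; plate controls were PAF-stimulated DMSO wells for no effect and unstimulated DMSO wells for full effect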
Details: KKLEB NF-kB-GFP reporter, GFP fluorescence overnight, at 5 µM, stronger effect = higher value

| SMILES | inhibition |
| --- | --- |
| O=c1nc(N2CCOCC2)nc2n1CCO2 | -13% |
| COCCCN(C(=S)Nc1c(C)cc(C)cc1C)C(C)c1ccncc1 (stereo unspecified) | -10.4% |
| COC(=O)C1=C(C)N(C)C(=O)NC1c1ccc([N+](=O)[O-])o1 (stereo unspecified) | 1.5% |
| O=C(COC(=O)Cn1cnc2ccccc2c1=O)NCC12CC3CC(CC(C3)C1)C2 | -1.8% |
| CN(C(=O)CCN1C(=O)/C(=C/c2ccccc2F)SC1=S)C1CCS(=O)(=O)C1 (stereo unspecified) | -14.9% |
| COc1ccc(CCNc2ncnc3nc[nH]c23)cc1OC | 14.3% |
| COc1cc(C(=O)N/C(=C\c2cn(C)c3ccccc23)C(=O)N2CCOCC2)cc(OC)c1OC | -23.4% |
| COc1cccc2c1C(=O)c1c(O)c3c(c(O)c1C2=O)CC(O)(C(C)=NNC(=O)c1ccc(Cl)c(Cl)c1)CC3OC1CC(N)C(O)C(C)O1 (stereo unspecified) | 81.2% (active) |
| COc1ccc(CNC(=O)C[C@H]2C[C@H](C(=O)N3CCOCC3)[C@@]3(CCC4CCCC4)c4[nH]c5ccc(Cl)cc5c4CCN3C2=O)cc1OC | 8.2% |
| O=c1[nH]c(/C=C/c2cccc(Br)c2)nc2ccccc12 | 20.4% |
| O=C(Nc1nnc(S(=O)(=O)N2CCCCCC2)s1)c1cccc(Br)c1 | 57% (active) |
| CCCCCn1c(=O)c(C(=O)OCC)c(Cl)c2ccccc21 | 9.9% |
| Cc1ccsc1C(=O)NC1CCCCC1C (stereo unspecified) | 6.2% |
| CCOC(=O)c1c(C)oc2cc(Sc3ccccc3)c(O)c(O)c12 | 6.5% |
| O=C(CCCCCCCC(=O)N1CCCCC1)N1CCCCC1 | -8.3% |
| Cc1cc(NCc2cccnc2)no1 | -9.7% |
| COc1cccc(-c2nn(-c3ccccc3)cc2/C=C(\C#N)C(=O)NCCCn2ccnc2)c1 | -21.2% |
| O=C(CCc1ccc(O)cc1)NN=Cc1cc(Br)ccc1O | -5% |
| CC1(C)Cc2c(sc3nc(SCC(=O)NCc4ccccc4)n(-c4ccccc4)c(=O)c23)CS1 | 4.3% |
| CN(C)S(=O)(=O)N1CCN(c2ccc([N+](=O)[O-])cc2)CC1 | 8.2% |
| COc1ccc(/C=C/c2nnc(NC(=O)C(C)C)s2)cc1 | 17.7% |

| SMILES | inhibition |
| --- | --- |
| C=CCn1c(SCC(=O)c2ccc(Br)cc2)nnc1C(C)NC(=O)Cc1ccc(OC)cc1 (stereo unspecified) | -6.2% |
| O=C(NCCCN1CCN(c2ccccc2F)CC1)C1CCC(=O)N1C1CCCCC1 (stereo unspecified) | -1.2% |
| NC(=O)c1ncn([C@@H]2O[C@H](CNCc3cnc(N4CCOCC4)s3)[C@@H](O)[C@H]2O)n1 | -11.1% |
| O=C(Nc1ccc(Br)c2cccnc12)c1ccc(Cn2cc([N+](=O)[O-])cn2)o1 | 14.3% |
| COc1ccc(C(CCN(Cc2ccc(OC)c(OC)c2)C(=O)CCl)c2ccccc2)cc1 (stereo unspecified) | 82.6% (active) |
| Cc1cccc(NC(=O)c2ccc([N+](=O)[O-])o2)c1 | 59.4% (active) |
| Cc1nn2c(c1-c1ccccc1)N=C(c1ccco1)CC2c1ccccc1 (stereo unspecified) | -5.8% |
| O=C1OC(Oc2ccc(Br)cc2)(c2ccccc2)c2ccccc21 (stereo unspecified) | 50.3% (active) |
| CN(C)/C=C/c1c(C#N)c(=O)ncn1Cc1ccccc1 | -10.4% |
| Cc1ccc2c(c1)N(CC(=O)N1CCCc3ccccc31)C(=O)C(C)O2 (stereo unspecified) | 7.2% |
| CCOC(=O)C1=CCC2C(=O)N(Cc3ccccc3)C(=O)C12 (stereo unspecified) | -1.4% |
| CN1c2ccc(C=O)c3c(C=O)ccc(c23)N(C)C1(C)C | 88% (active) |
| Cc1ccc(NC(=O)[C@H](Cc2ccccc2)NC(=O)CC[C@H]2O[C@@H](n3ccc(=O)[nH]c3=O)[C@H](O)[C@@H]2O)cc1C | -33.7% |
| O=C(Nc1cccc2ccccc12)c1[nH]c(-c2ccccc2)c2c1C(=O)N(C1CC1)C2=O | 63.7% (active) |
| Cc1ccc([C@H]2C[C@H](O)[C@@H](n3cc(COC(=O)c4ccccc4)nn3)CN2CC2CCCCC2)cc1 | 58.5% (active) |
| CCN1CCC(O)(/C=C/c2ccc(C)cc2)C(C(=O)/C=C/c2ccc(C)cc2)C1 (stereo unspecified) | 79.8% (active) |
| CC1CCc2c(c3ccccc3[nH]c2=O)O1 (stereo unspecified) | 0.4% |
| CC(=O)NC(c1ccccc1)c1nc(-c2ccccc2C)cs1 (stereo unspecified) | -32.5% |
| NS(=O)(=O)c1cc2c(cc1Cl)NC(C(Cl)Cl)NS2(=O)=O (stereo unspecified) | 22% |
| Cc1ccc(NS(=O)(=O)c2ccc3c(c2)oc(=O)n3C)c(C)c1 | 21.8% |
| Cc1nnc(NC(=O)CSc2nc(C3CCCCC3)nc3ccccc23)s1 | 22.6% |

| SMILES | inhibition |
| --- | --- |
| Cc1cc(C)n(CC(C)NCc2c(C(=O)N3CCOCC3)nc3c(C)cccn23)n1 (stereo unspecified) | -0.6% |
| COc1cccc(N2CCN(CC(=O)Nc3ccnn3C3CCCC3)CC2)c1 | -19% |
| O=C(COc1ccc([N+](=O)[O-])cc1)Nc1cccc(C(=O)Nc2ccccc2C(=O)O)c1 | -36% |
| O=c1c2cc(Br)ccc2nc(-c2cccc(Cl)c2)n1O | -1.4% |
| CCCCc1nc2ccc(F)cc2cc1C | -14.3% |
| CC(c1ccco1)N(C(=O)COc1ccccc1[N+](=O)[O-])c1ccccn1 (stereo unspecified) | 8.2% |
| Cc1nc(C(F)(F)F)ccc1C(=O)N1CCC1(C)C(=O)NS(=O)(=O)c1ccc(F)cc1F (stereo unspecified) | 0.2% |
| CCN(Cc1ccccc1)C(=O)CCS(=O)(=O)c1ccc2c(c1)oc(=O)n2C | -2.4% |
| O=S(=O)(Nc1ccc(O)c2ccccc12)c1ccc(OC(F)(F)F)cc1 | 96% (active) |
| Cc1ccc(S(=O)(=O)CCC(=O)OCC(=O)N(C)Cc2ccccc2)cc1 | 7.6% |
| CCN(CC(=O)NCc1cccs1)C(=O)/C=C/c1ccc(C)cc1 | -8.4% |
| CCOC(=O)c1ccc(S(=O)(=O)N(CCO)Cc2cc3cc(OC)c(OC)cc3[nH]c2=O)cc1 | -25.3% |
| CCCCc1nc(NCCN)c(C#N)c2c1CSC(C)(C)C2 | 2.5% |
| CCOC(=O)CSc1nnc(CNC(=O)Cc2ccccc2)n1-c1ccccc1OC | 1.5% |
| COC(=O)[C@@H]1C[C@H]2CC[C@H](O)C[C@H]2N1Cc1ccc(N2CCN(C)CC2)cc1 | 0.1% |
| O=C(c1cnn(-c2ccc(Cl)cc2)c1)c1ccccc1O | -14.6% |
| Cc1ccc2nc(-c3ccco3)c(Cc3cccc(Cl)c3)n2c1 | 2.7% |
| O=C(c1cc(COc2c(F)cccc2F)on1)N1CCSCC1 | 19% |
| O=C(Nc1ccncc1)c1c(F)cccc1F | 81.6% (active) |
